# HCMV inh – qHTS Assay for inhibitors of the human cytomegalovirus (HCMV); HFF cells, HCMV-luciferase reporter, 72 h; active compounds read low; activity change, negative = inhibition, % at 57.5 µM; 4.5% of 410,000 active; in the data active means activity change below about -60%; inconclusive means no clear call, values can overlap the other calls; inactive means above about -39%
#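 Luciferase read-out from HCMV-luciferase-infected HFFs (MOI 1 PFU/cell) 72 h post infection at 37C; compounds added after 16 h cell attachment; activity normalized between buffer-only basal and Salinomycin (10uM) inhibitor controls.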
# Lassa entry inh – qHTS for Inhibitors of binding or entry into cells for Lassa Virus. Lassa virus pseudotype entry inhibition, cell reporter. Potency, µM (series often up to 37.9 µM), for inactives: top-dose activity change, negative = inhibition, most hits filed as inhibitors. 1.2% of 300,000 active. AID 540256, 2011; calls by dose curve; tested in HEK293 cells; further: potency means the concentration at half of the fitted maximal effect; nearly all actives have a fitted effect of over 50% in size
# Marburg entry inh – qHTS for inhibitors of binding or entry into cells for Marburg Virus. AID 540276, 2011. 1.8% of 300,000 active. Marburg virus pseudotyped entry inhibition, cell reporter. Potency, µM (highest dose often 37.8 µM), for inactives: at the highest dose activity change, negative = inhibition, usual class: inhibitors; calls by dose curve; tested in HEK293 cells; further: potency means the concentration at half of the fitted maximal effect
# HCV inhibitor – qHTS Assay for Inhibitors of Hepatitis C Virus (HCV); Huh7.5.1 HCVcc-Cre infection, luciferase reporter, 44 h; Potency, µM (highest dose often 41.8 µM), for inactives: top-dose activity change, negative = inhibition, most hits filed as inhibitors; 3.4% of 340,000 active; AID 651820, 2012; further: potency means the concentration at half of the fitted maximal effect
#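 Reporter virus HCVcc-Cre (~0.5 moi) infects cells exposed to compound; seeding density 1,000 cells/well with 4 h settling beforehand. Luminescence, 15 sec read, taken 44 h post-infection following a 15 min RT substrate incubation.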
# Pf growth 96h – Primary qHTS for delayed death inhibitors of the malarial parasite plastid, 96 hour incubation. P. falciparum luciferase reporter growth, 96 h. 6.9% of 320,000 active. AID 504834, 2011. Potency, µM (top dose mostly 28.7 µM), for inactives: at the top dose activity change, negative = inhibition, hits mostly inhibitors; further: potency means the concentration at half of the fitted maximal effect
#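 Erythrocytes infected with luciferase-expressing P. falciparum were dispensed at 2% hematocrit and 0.05% parasitemia (final), then incubated with compounds 96 hours at 37 C in 5% CO2. Luminescence after detection reagent addition reported growth.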
# Pf growth 48h – Primary qHTS for delayed death inhibitors of the malarial parasite plastid, 48 hour incubation; 5.9% of 310,000 active; AID 504832, 2011; Potency, µM (highest dose often 28.7 µM), inactives show top-dose activity change, negative = inhibition, usual class: inhibitors; P. falciparum luciferase growth in erythrocytes, 48 h; further: potency means the concentration at half of the fitted maximal effect
#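 First compound was added to culture medium, then infected red cells at 0.1% parasitemia and 2% hematocrit (final). After incubation at 37 C under 5% CO2, luciferase detection reagent was dispensed and light output recorded.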
# * = called active by the depositor; ? = inconclusive; nt = no result given; [ ] = remark or other dose. The list is not random: actives were taken first. Their share in the collection is about 14%. Unless noted, the call rests on the fitted dose curve; in most records, active means well fitted inhibition curve with a large enough effect; inconclusive means small, poorly fitted or top-dose-only effect, or another doubt; inactive means no such curve, though single readings can be large or run the other way. On the % scale 0 is the no-effect control and ±100 the full control effect.
SMILES,HCMV inh,Lassa entry inh,Marburg entry inh,HCV inhibitor,Pf growth 96h,Pf growth 48h
CCc1nc(N2CCN(C(=S)NCCCOC)CC2)c2c3c(sc2n1)CCCC3,-64*,nt,nt,?,4%,?
CCOC(=O)c1c(C)[nH]c(-c2csc(N)n2)c1C,-81*,?,?,?,?,2.9µM*
Cc1cc(C)c(N=Cc2c(O)[nH]c(=O)[nH]c2=O)c(C)c1,32,?,4%[46.1 µM],17%,3.3µM*,-14%
CSc1nc(N)c(N=Nc2ccc([As](=O)(O)O)cc2)c(=O)[nH]1,46,25%,-7%,?,?,2.6µM*
CCC(=O)N1CCN(c2ccc(NC(=O)c3ccco3)cc2Cl)CC1,100,?,18%,-4%,-1%,?
Cc1cc(C)cc(NC(=O)CS(=O)(=O)c2cccc3nsnc23)c1,-31,13%,-16%[46.1 µM],?,1%,9%
Cc1ccc(/C=N/NC(=O)COc2ccc(Cl)c(C)c2)o1,-19,-9%,-13%[46.1 µM],10%,54%,-1%
COc1cc2ccccc2cc1C(=O)N1CCCC(C(F)(F)F)C1 (stereo not drawn),-33,-3%,-18%,15%,0.47µM*,0.52µM*
COc1cc(Nc2c3c(nc4ccccc24)CCC3)cc(OC)c1OC,-75*,-21%,?,?,5%,12µM*
CCNS(=O)(=O)c1ccc(CCC(=O)NCc2ccc3c(c2)OCO3)cc1,6,-1%[46.1 µM],4%[46.1 µM],16%,0.41µM*,-18%
O=C(Oc1ccc(C(=S)N2CCOCC2)cc1)c1ccccc1,-20,8%[46.1 µM],?,29%,?,-7%
N#Cc1ccc2c(c1)C[C@]1(CCCCN3C(=O)c4ccccc4C3=O)Oc3c(c(=O)oc4ccc(F)cc34)[C@@H]2O1,nt,nt,-26%[14.2 µM],nt,nt,nt
Cc1ccccc1NS(=O)(=O)c1cc(C(=O)Nc2cccnc2)ccc1C,-35,-21%,?,32µM*,-13%,?
CCOc1ccc(NC(=O)c2ccccc2NC(=O)c2cccnc2)cc1,?,nt,nt,-5%,?,-19%
COc1ccc(S(=O)(=O)N(C)C[C@@H]2OCc3cn(nn3)CCCC(=O)N([C@H](C)CO)C[C@H]2C)cc1,-11,nt,nt,nt,nt,nt
O=C(Cn1ccn(-c2ccc(F)c(F)c2)c(=O)c1=O)Nc1ccccc1F,-6,9%[46.1 µM],nt,nt,nt,nt
Cc1ccc(S(=O)(=O)N2C3CCCCC3O[C@H]2CC(=O)c2ccccc2)cc1 (stereo partly drawn),-29,nt,nt,nt,nt,nt
COc1cccc(CC2(CO)CCCN(Cc3sc(N4CCCC4)nc3Cl)C2)c1 (stereo not drawn),3,-2%,?,?,15µM*,?
COc1ccc(Cn2c(-c3ccc(Br)cc3)c[n+]3ccccc23)cc1,-97*,nt,nt,-11%,0.13µM*,0.66µM*
CCc1cccc(C)c1NC(=O)C(CC)n1nc(C)c2c(C)n(-c3ccccc3)nc2c1=O (stereo not drawn),-2,18%[46.1 µM],nt,nt,nt,nt
O=C(NNc1c2ccccc2nc2ccccc12)c1cccc(O)c1,-61*,-9%,?,?,?,13µM*
CCCCC(=O)N1CCCC(c2nc3c(nnn3Cc3cc(C)ccc3C)c(=O)[nH]2)C1 (stereo not drawn),-6,-30%[14.3 µM],-20%,nt,?,8.3µM*
O=C(O)CC1(CC(=O)Nc2nccs2)CCCCC1,5,29%,?,-3%,nt,nt
CCc1cccc(N2C(=O)CS(=O)(=O)C23C(=O)N(Cc2ccccc2)c2ccc(C)cc23)c1 (stereo not drawn),-16,?,nt,nt,nt,nt
c1cncc(-c2nc(NCC3COc4ccccc4O3)c3ccccc3n2)c1 (stereo not drawn),-17,-30%,?,11µM*,8.3µM*,nt
SMILES,HCMV inh,Lassa entry inh,Marburg entry inh,HCV inhibitor,Pf growth 96h,Pf growth 48h
O=C1NC(=O)N(c2ccccc2)C(=O)/C1=C\C=C\c1ccccc1,41,-2%,1%[46.1 µM],?,23%,3%
Cc1cc(N2CCCC2)ccc1NC(=O)COc1cccc(C(F)(F)F)c1,-70*,nt,nt,13µM*,0%,7%
O=C(CSc1nc(=O)[nH]c2c1CCCC2)NCc1ccccc1,2,12%[46.1 µM],nt,nt,nt,nt
C=CCC[C@H](Cc1ccc(F)cc1)C(=O)OC[C@@H](C)NC(=O)[C@H](CC=C)CC(=O)NCCO,-5,nt,nt,?,nt,nt
COc1ccc(CC(=O)OCC(=O)Nc2ccc(F)cc2)cc1,-20,?,10%,17%,21%,20%
Cc1ccccc1CN1CCC(n2nccc2NC(=O)c2ccc3c(c2)OCO3)CC1,-21,nt,nt,-6%,9.3µM*,5%
CCC1CCCCN1CCCNC(=O)c1csc2c1CCCCC2 (stereo not drawn),-31,nt,nt,-1%,18%,-17%
O=C(NC1CC2CCCC(C1)N2Cc1ccccc1)c1cccc(Cl)c1 (stereo not drawn),-40,1%,1.3µM*,-7%,14%,?
Cc1cccc(CN2C(=O)c3ccccc3S(=O)(=O)c3ccc(C(=O)N4CCCC4)cc32)c1,-18,?,-2%[46.1 µM],nt,nt,nt
CCc1cccc(NC(=O)C2CCN(S(=O)(=O)c3cccs3)CC2)c1,-22,-5%,-1%,?,nt,-6%
COc1ccc(OC)c(CCNC(=O)c2csc3c2CCCCC3)c1,-62*,nt,?,nt,nt,nt
O=C(C[C@H]1CC[C@@H]2[C@H](COC[C@H](O)CN2C(=O)c2cnccn2)O1)NCc1ccc(Cl)cc1,-1,nt,nt,nt,nt,nt
CCOC(=O)C1CCN(S(=O)(=O)c2ccc(Br)c(OCC)c2)CC1,59,?,?,8%,4.7µM*,5%
CC(=O)NC(Cc1ccc(C)cc1)C(=O)NC1CCN(C(=O)NCc2ccccc2)CC1 (stereo not drawn),9,13%,-2%[46.1 µM],1%,33%,-5%
COc1cccc(CC(=O)Nc2c(C(=O)N3CCN(c4ccccc4)CC3)oc3ccccc23)c1,-10,20%[46.1 µM],-10%[46.1 µM],nt,nt,nt
Cc1nn(-c2ccccc2)c(Cl)c1/C=N/O,14,2%,-2%,7%,?,0%
COc1ccc(C(=O)CSc2nnc(CNc3ccc(C)cc3C)n2Cc2ccco2)cc1,41,?,-40%,6.3µM*,?,?
CCOc1ccc(S(=O)(=O)N2CCC(c3ccncc3)CC2)cc1,-21,-12%[46.1 µM],nt,nt,nt,nt
O=C(CCc1ccc(S(=O)(=O)NCc2ccccc2)cc1)NCc1ccc2c(c1)OCO2,3,-13%,15%,-29%,nt,-4%
CCCNC(=O)C1CCN(S(=O)(=O)c2c(C)noc2/C=C\c2ccc(OC)cc2)CC1,-8,nt,-3%,-25%,?,nt

# Screening results deposited in PubChem BioAssay by National Center for Advancing Translational Sciences (NCATS).
